Assay results: PubChem BioAssay (Tox21)
Several values for one entry are separate records, joined by “and”; a condition that tells them apart may be missing. Equal entries are not always repeated. Inconclusive results are not listed. Entries that show only a call come without a potency. Activity calls are given as the source filed them. The call rests on the fitted dose curve; in most records, active means well fitted inhibition curve with a large enough effect in the repeat runs; inconclusive means weak or mixed curves; inactive means no such curve, though single readings can be large or run the other way.

The compounds below were run against Cytochrome P450 2D6 (Homo sapiens) (UniProt P10635) (assay: Cytochrome P450 Family 2 Subfamily D Member 6 (CYP2D6) small molecule antagonists: luciferase reporter qHTS assay (AID 1671196; further: nearly all actives have a fitted effect of over 50% in size)). Conditions: P450-Glo CYP2D6 enzyme assay, luciferin luminescence, 1 h; series mostly up to 115 µM.
Cytochrome P450 2D6 (Homo sapiens), sequence (P10635 whole entry, looked up): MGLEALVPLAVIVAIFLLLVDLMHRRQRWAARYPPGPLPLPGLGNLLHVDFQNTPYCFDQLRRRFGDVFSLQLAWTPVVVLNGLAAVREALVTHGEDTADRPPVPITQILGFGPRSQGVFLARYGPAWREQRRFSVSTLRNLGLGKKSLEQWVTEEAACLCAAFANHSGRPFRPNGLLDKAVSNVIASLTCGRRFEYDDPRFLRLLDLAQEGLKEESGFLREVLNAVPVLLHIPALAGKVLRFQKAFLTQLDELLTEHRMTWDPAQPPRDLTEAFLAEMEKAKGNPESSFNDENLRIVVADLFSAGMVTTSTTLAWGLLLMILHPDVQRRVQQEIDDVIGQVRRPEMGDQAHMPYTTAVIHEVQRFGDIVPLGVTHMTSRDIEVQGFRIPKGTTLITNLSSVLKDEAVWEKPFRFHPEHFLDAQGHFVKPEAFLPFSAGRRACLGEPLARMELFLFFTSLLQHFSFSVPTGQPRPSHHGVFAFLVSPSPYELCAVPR
In short: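 Inhibition of CYP2D6 was gauged by loss of luminescence, since light produced tracks the luciferin generated from a proluciferin substrate. A 10 min room-temperature preincubation preceded 1 h NADPH-supported turnover.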

SMILES	Potency
CCC(OCCCOC)OC(C)=O (configuration not stated)	inactive
CCCCCC#CC(=O)OC	inactive
C[C@@H](O)[C@H]1C(=O)N2C(C(=O)O)=C([C@H]3CCCO3)S[C@H]12	inactive
C=C1C[C@@]23CC[C@H]4[C@@](C)(CCC[C@@]4(C)C(=O)O[C@@H]4O[C@H](CO)[C@@H](O)[C@H](O)[C@H]4O)[C@@H]2CC[C@]1(O[C@@H]1O[C@H](CO)[C@@H](O)[C@H](O[C@@H]2O[C@H](CO)[C@@H](O)[C@H](O)[C@H]2O)[C@H]1O[C@@H]1O[C@H](CO)[C@@H](O)[C@H](O)[C@H]1O)C3	inactive

These compounds were tested against Cytochrome P450 2C19 (Homo sapiens) (UniProt P33261) (assay: Cytochrome P450 Family 2 Subfamily C Member 19 (CYP2C19) small molecule antagonists: luciferase reporter qHTS assay (AID 1671197; further: nearly all actives have a fitted effect of over 65% in size; further: potency means the concentration at half of the fitted maximal effect)). Conditions: P450-Glo CYP2C19 enzyme, luciferin luminescence, 1 h; series mostly up to 52.9 µM.
Cytochrome P450 2C19 (Homo sapiens), sequence (P33261 whole entry, looked up): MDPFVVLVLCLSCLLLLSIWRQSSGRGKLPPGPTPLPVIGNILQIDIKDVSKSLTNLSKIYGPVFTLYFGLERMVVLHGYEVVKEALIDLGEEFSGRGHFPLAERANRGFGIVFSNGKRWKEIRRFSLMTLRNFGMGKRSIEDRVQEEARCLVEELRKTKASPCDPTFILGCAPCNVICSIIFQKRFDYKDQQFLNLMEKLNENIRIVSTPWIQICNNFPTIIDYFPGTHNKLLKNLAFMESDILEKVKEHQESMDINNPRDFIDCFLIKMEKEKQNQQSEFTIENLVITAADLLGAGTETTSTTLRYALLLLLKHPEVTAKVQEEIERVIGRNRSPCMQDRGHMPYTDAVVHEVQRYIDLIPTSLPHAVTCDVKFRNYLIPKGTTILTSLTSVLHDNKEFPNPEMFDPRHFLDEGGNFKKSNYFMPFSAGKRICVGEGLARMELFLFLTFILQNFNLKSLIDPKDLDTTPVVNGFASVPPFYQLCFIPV
In short: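 P450-Glo CYP2C19 system: enzyme-substrate mix with compound 10 min at room temperature, then NADPH regeneration solution, 1 h at 37C. Proluciferin-to-luciferin conversion detected by luminescence after 20 min with detection reagent; ketoconazole as positive control.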

SMILES	Potency
Oc1c(I)cc(I)c2cccnc12	inactive
CCCCCCCCC(CCCCCC)C(=O)O (configuration not stated)	35.6 µM (active)
O=c1[nH]c2ccc(Cl)cc2o1	79.6 µM (active)
CCOC(=O)c1ccc(C#Cc2ccc3c(c2)C(C)(C)CCS3)nc1	inactive
C=CCc1ccccc1OCC(O)CNC(C)C (configuration not stated)	inactive
CC(C)Nc1cccnc1N1CCN(C(=O)c2cc3cc(NS(C)(=O)=O)ccc3[nH]2)CC1	9.77 µM (active)
Oc1ccc(Cl)c2cccnc12	inactive
NC1[C@H]2CN(c3nc4c(cc3F)c(=O)c(C(=O)O)cn4-c3ccc(F)cc3F)C[C@@H]12 (some centres not stated)	inactive
CN1C(C(=O)Nc2ccccn2)=C(O)c2sccc2S1(=O)=O	inactive
CC1CC(C)C(=O)C1=O (configuration not stated)	inactive
CC(=O)c1cc2ccccc2s1	inactive
CC(CC1c2ccccc2CCc2ccccc21)CN(C)C (configuration not stated)	8.71 µM (active)
Cc1cc2c(OCC(CNC(C)(C)C)OC(=O)c3ccccc3)cccc2[nH]1 (configuration not stated)	38.9 µM (active)
CN1CCCN=C1COC(=O)C(O)(c1ccccc1)C1CCCCC1 (configuration not stated)	inactive
OCCOCC#CCOCCO	inactive
c1ccc2c(c1)CCc1ccccc1N2	8 µM (active) and 8.71 µM (active)
CC(C)(C)CC(=O)OCC(=O)[C@@]1(O)CC[C@H]2[C@@H]3CCC4=CC(=O)C=C[C@]4(C)[C@H]3[C@@H](O)C[C@@]21C	9.77 µM (active)
CC(=O)NC1(c2cccc(F)c2)CCN(CC[C@@]2(c3ccc(Cl)c(Cl)c3)CN(c3ccccc3)C(=O)CO2)CC1	6.34 µM (active)
O=C(O)c1cccc(-c2noc(-c3ccccc3F)n2)c1	0.776 µM (active)

SMILES	Potency
CCCCC(CC)COP(=O)(O)O (configuration not stated)	40.6 µM (active)
N#CCc1ccc(Cl)cc1Cl	79.6 µM (active)
CCCCCCCCCCCCCCN(CCO)CCO	79.6 µM (active)
COC(=O)C1=C(C)NC(C)=C(C(=O)O[C@@H]2CCCN(Cc3ccccc3)C2)[C@@H]1c1cccc([N+](=O)[O-])c1	4.9 µM (active)
C[C@@H](O[C@H]1OCCN(Cc2n[nH]c(=O)[nH]2)[C@H]1c1ccc(F)cc1)c1cc(C(F)(F)F)cc(C(F)(F)F)c1	15.5 µM (active)
c1cc(N(CC2CO2)CC2CO2)ccc1Cc1ccc(N(CC2CO2)CC2CO2)cc1 (configuration not stated)	63.3 µM (active)
NCCNCCO	inactive
CC(C)=CC(=O)C=C(C)C	39.7 µM (active)
CC(C)=CCC/C(C)=C/CC/C(C)=C/CCC(=O)OC/C=C(\C)CCC=C(C)C	inactive
O=[N+]([O-])c1ccc(O/N=C/c2cc(Br)c(O)c(Br)c2)c([N+](=O)[O-])c1	79.3 µM (active)
O=c1cc(-c2ccccc2)oc2ccc3ccccc3c12	3.56 µM (active)
CCCCN(CCN(CCCC)C(=O)N1CCOCC1)C(=O)N1CCOCC1	inactive
O=C(/C=C/c1ccccc1)OCCc1ccccc1	20 µM (active)
CC[C@]1(O)C[C@H]2CN(CCc3c([nH]c4ccccc34)[C@@](C(=O)OC)(c3cc4c(cc3OC)N(C=O)[C@H]3[C@@](O)(C(=O)OC)[C@H](OC(C)=O)[C@]5(CC)C=CCN6CC[C@]43[C@@H]65)C2)C1	inactive
COc1ccc(OC(=O)N(CC(=O)O)Cc2ccc(OCCc3nc(-c4ccccc4)oc3C)cc2)cc1	inactive
CCC(OCCCOC)OC(C)=O (configuration not stated)	inactive
CCCCCC#CC(=O)OC	inactive
C[C@@H](O)[C@H]1C(=O)N2C(C(=O)O)=C([C@H]3CCCO3)S[C@H]12	inactive
C=C1C[C@@]23CC[C@H]4[C@@](C)(CCC[C@@]4(C)C(=O)O[C@@H]4O[C@H](CO)[C@@H](O)[C@H](O)[C@H]4O)[C@@H]2CC[C@]1(O[C@@H]1O[C@H](CO)[C@@H](O)[C@H](O[C@@H]2O[C@H](CO)[C@@H](O)[C@H](O)[C@H]2O)[C@H]1O[C@@H]1O[C@H](CO)[C@@H](O)[C@H](O)[C@H]1O)C3	inactive
